These results are taken from PubChem BioAssay (NCI).

Compounds without any hit were thinned out: in the full panel of roughly 83,000, 20% have a hit.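 Single-dose data. Exposure time 48 hours. Values below 10 considered active.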 A number with no mark means an inactive call. Active and inactive are the calls of the source.

Common to all, as to assay: NCI-60 one-dose screen, 48 h (100 = growth as untreated, 0 = no growth, -100 = all killed)
The subject of assay [1] is NCI-H226 lung. The conditions noted are these: 10 µM.
Assay [2] concerns HOP-62 NSCLC. The conditions noted are these: 10 µM.
Assay [3] concerns NCI-H460 lung. The conditions noted are these: 10 µM.
For assay [4], the system named is A549/ATCC NSCLC. The conditions noted are these: 10 µM.
The subject of assay [5] is DU-145 prostate. The conditions noted are these: 10 µM.
Assay [6] deals with SF-268 CNS. The conditions noted are these: 10 µM.
Assay [7] has as its system SF-295 CNS. The conditions noted are these: 10 µM.
Assay [8] relates to SF-539 CNS. The conditions noted are these: 10 µM.
The test system of assay [9] is UACC-257 melanoma. The conditions noted are these: 10 µM.
The test system of assay [10] is M14 melanoma. The conditions noted are these: 10 µM.
Assay [11] has as its system HCT-15 colon. The conditions noted are these: 10 µM.
Assay [12] deals with HT29 colon. The conditions noted are these: 10 µM.
Assay [13] deals with SNB-75 CNS. The conditions noted are these: 10 µM.
In assay [14] the test system is SNB-19 CNS. The conditions noted are these: 10 µM.
In assay [15] the test system is U251 CNS. The conditions noted are these: 10 µM.
In assay [16] the test system is SK-MEL-5 melanoma. The conditions noted are these: 10 µM.
Assay [17] deals with UACC-62 melanoma. The conditions noted are these: 10 µM.
Assay [18] relates to SK-MEL-28 melanoma. The conditions noted are these: 10 µM.
The subject of assay [19] is SK-MEL-2 melanoma. The conditions noted are these: 10 µM.
The subject of assay [20] is HL-60(TB) leukemia. The conditions noted are these: 10 µM unless noted.

Regarding `COc1ccc(/C=C/C(=O)c2nc3ccccc3n2Cc2ccc(Br)cc2)cc1`, the growth in assay [1] was 69.7%; in assay [2], 92.8%; in assay [3], 57.8%; in assay [4] it was 74.6%; in assay [5] it was 61.9%; in [6], 68%. Also, the growth in assay [7] is 81.9%; in [8] it was 78.3%; in [9], 72.3%; in assay [10], 72.5%; in assay [11], 38.8%; in assay [12] it was 64.9%. The growth is 66.1% in assay [13]; 74.4% in assay [14]; 50.2% in assay [15]; 83.3% in assay [16]; 65% in assay [17]; 85.9% in [18]. Besides, the growth is 88.8% in assay [19] and 41.2% in [20].

With `COc1cc2c(c(OC)c1OC)C(=O)CC(c1cccc(NC(=O)c3cc([N+](=O)[O-])ccc3Cl)c1)O2` (stereo unspecified), the growth in assay [20] is 34.1%.

Consider `C[C@H]1[C@@H](Oc2ccc(-c3cn(-c4ccnc5cc(Cl)ccc45)nn3)cc2)O[C@@H]2OC3(C)CC[C@H]4[C@H](C)CC[C@@H]1[C@@]24OO3`, for which the growth in [1] is 48.2%; in assay [2] it was 46.3%; in assay [3], 25.3%; in [4], 35.2%; in [5], 51.6%; in assay [6], 46.3%. The growth in assay [7] was 37.6%; in assay [8], 30.5%; in [9] it was 41.1%; in assay [10], 31.8%; in [11], 12.8%; in assay [12] it was 22.3%. Moreover, the growth in assay [13] is 61.6%; in [14] it was 40.4%; in [15], 39.1%; in assay [16], 20.3%; in [17], 21.2%; in [18], 33.3%. The growth was 7.17% (active) in [19] and 6.05% (active) in assay [20].

In the case of `CC[C@]12C=CCN3CC[C@@]4(c5ccc(OC)cc5N(C)[C@H]4[C@@](O)(C(=O)OC)[C@@H]1OC(=O)CCC[P+](C1CCCCC1)(C1CCCCC1)C1CCCCC1)[C@@H]32`, the growth is -20% (active) in [1]; 4.26% (active) in [2]; 4.64% (active) in assay [3]; 14.1% in assay [4]; 15.7% in assay [5]; -54.1% (active) in assay [6]. Moreover, the growth in assay [7] is -13.5% (active); in [8], -86.5% (active); in assay [9], -80.9% (active); in [10] it was -78% (active); in assay [11] it was 76.6%; in assay [12] it was -56.7% (active). Also, the growth in assay [13] is -61.4% (active); in [14] it was -60% (active); in assay [15], -82.5% (active); in assay [16], -98.4% (active); in assay [17], -97.3% (active); in [18], -85.9% (active). Also, the growth is -84.9% (active) in assay [19] and -37.1% (active) in assay [20].

Consider `CC12OOC(C)(OO1)C2CCC(=O)OCCNc1ccnc2cc(Cl)ccc12` (stereo unspecified), for which the growth in assay [1] is 98%; in assay [2], 96.8%; in assay [3] it was 45.2%; in [4], 9.38% (active); in assay [5] it was -53.9% (active); in assay [6], 97%. Further, the growth in [7] is 83%; in assay [8] it was 35.6%; in [9] it was 82.1%; in assay [10] it was 14.6%; in [11], -73.2% (active); in assay [12] it was -59.8% (active). Besides, the growth in assay [13] was 90.5%; in [14], 97.6%; in assay [15] it was 105%; in [16], 36.5%; in [17], 88.1%; in assay [18], 93%. Also, the growth in [19] was 107%; in assay [20], -40.3% (active).

As for `COc1cc(OC)c(S(=O)(=O)N(CCCl)CCCl)cc1C(=O)/C=C/c1cc(OC)c(OC)c(OC)c1`, the growth in [1] was 7.87% (active); in assay [2] it was -5.79% (active); in [3] it was 1.08% (active); in assay [4] it was 3.9% (active); in assay [5] it was -30.3% (active); in [6], 2.74% (active). Moreover, the growth is 0.899% (active) in [7]; -74.1% (active) in [8]; -60% (active) in assay [9]; -59.4% (active) in [10]; -25.1% (active) in assay [11]; -58.7% (active) in [12]. Also, the growth was -78.2% (active) in [13]; -38.6% (active) in assay [14]; -79.6% (active) in assay [15]; -71.3% (active) in [16]; -33.9% (active) in assay [17]; -68.5% (active) in assay [18]. Also, the growth is -94.5% (active) in [19] and -25.8% (active) in assay [20].

In the case of `CC[C@]12C=CCN3CC[C@@]4(c5ccc(OC)cc5N(C)[C@H]4[C@@](O)(C(=O)OC)[C@@H]1OC(=O)CCCC[P+](c1ccc(OC)cc1)(c1ccc(OC)cc1)c1ccc(OC)cc1)[C@@H]32`, the growth was -63.6% (active) in [1]; -80.8% (active) in assay [2]; -87% (active) in assay [3]; -83.7% (active) in assay [4]; -58.2% (active) in assay [5]; -38.1% (active) in assay [6]. In addition, the growth in assay [7] was -93.6% (active); in assay [8], -97.4% (active); in assay [9], -93.4% (active); in [10], -89.8% (active); in [11], -5.69% (active); in [12], -63.1% (active). Also, the growth in assay [13] was -95.4% (active); in assay [14], -95.7% (active); in assay [15] it was -95.9% (active); in [16] it was -97% (active); in [17] it was -95.2% (active); in assay [18], -96.8% (active). Further, the growth in assay [19] is -91.4% (active); in [20] it was -45.2% (active).

As for `CCOC(=O)C1=C(Nc2ccccc2)C(=O)OC12C(=O)Nc1ccccc12` (stereo unspecified), the growth in [1] is 115%; in assay [2], 97.6%; in [3], 108%; in [4] it was 112%; in assay [5], 114%; in assay [6], 95.7%. Also, the growth in assay [7] is 107%; in assay [8], 97.6%; in assay [9], 101%; in assay [10], 105%; in [11], 105%; in assay [12], 111%. For the same compound, the growth was 80.6% in assay [13]; 96.4% in assay [14]; 109% in [15]; 107% in [16]; 93.5% in assay [17]; 107% in [18]. Besides, the results for the growth in assay [19] and in assay [20] were 99.9% and 102%, respectively.
